Reference: PubChem BioAssay AID1159580 (chemical genetic matrix, 2015)
The campaign covered roughly 5,500 compounds. About 2,000 (36%) were called active. Roughly 18% stayed inconclusive and do not appear here. Rule as the data show it: active = normalized growth mostly below about 0.91 (no sharp cut-off); inconclusive = no clear call, values can overlap the other calls; inactive = mostly above about 0.92. This is one part of the list.

Experiment: chemical genetic growth profiling, strain panel (AID 1159580);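 also: tested at 20 µM; growth read once vehicle control cultures reached saturation at 30 °C; 1 = growth at the plate median or of vehicle wells; lower values mean less growth of the strain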
Settings: growth OD
[1] = S. cerevisiae deletion strains, locus YGR078C, strain PAC10, active compounds read low
[2] = S. cerevisiae deletion strains, locus YMR263W, strain SAP30, active compounds read low
[3] = S. cerevisiae deletion strains, locus YNL153C, strain GIM3, active compounds read low
[4] = S. cerevisiae deletion strains, locus YPL241C, strain CIN2, active compounds read low

Measured: normalized growth

N[C@H](C(=O)O)[C@@H]1CC(Cl)=NO1
active: S. cerevisiae deletion strains, locus YAL013W, strain DEP1, active compounds read low 0.796 | S. cerevisiae deletion strains, locus YBR021W, strain FUR4, active compounds read low 1.27 [resistant] | S. cerevisiae deletion strains, locus YBR229C, strain ROT2, active compounds read low 0.629 | S. cerevisiae deletion strains, locus YCL029C, strain bik1, active compounds read low 0.258 | S. cerevisiae deletion strains, locus YDL035C, strain GPR1, active compounds read low 0.321 | S. cerevisiae deletion strains, locus YDL074C, strain BRE1, active compounds read low 0.48 | S. cerevisiae deletion strains, locus YDL101C, strain DUN1, active compounds read low 0.23 | S. cerevisiae deletion strains, locus YDL134C, strain PPH21, active compounds read low 0.355 | S. cerevisiae deletion strains, locus YDL185W, strain tfp1, active compounds read low 0.149 | S. cerevisiae deletion strains, locus YDL192W, strain arf1, active compounds read low 0.24 | S. cerevisiae deletion strains, locus YDR101C, strain arx1, active compounds read low 0.287 | S. cerevisiae deletion strains, locus YDR150W, strain NUM1, active compounds read low 0.605 | S. cerevisiae deletion strains, locus YDR162C, strain NBP2, active compounds read low 0.318 | S. cerevisiae deletion strains, locus YDR318W, strain mcm21, active compounds read low 0.199 | S. cerevisiae deletion strains, locus YDR388W, active compounds read low 0.191 | S. cerevisiae deletion strains, locus YDR502C, strain sam2, active compounds read low 0.2 | S. cerevisiae deletion strains, locus YEL061C, strain CIN8, active compounds read low 0.409 | S. cerevisiae deletion strains, locus YER110C, active compounds read low 0.451 | S. cerevisiae deletion strains, locus YER155C, strain BEM2, active compounds read low 0.464 | S. cerevisiae deletion strains, locus YER167W, strain BCK2, active compounds read low 0.288 | S. cerevisiae deletion strains, locus YGL078C, strain dbp3, active compounds read low 0.238 | S. cerevisiae deletion strains, locus YGL086W, strain mad1, active compounds read low 0.267 | S. cerevisiae deletion strains, locus YGL248W, strain PDE1, active compounds read low 0.331 | [1] 0.437 | S. cerevisiae deletion strains, locus YGR135W, strain pre9, active compounds read low 0.234 | S. cerevisiae deletion strains, locus YGR229C, strain SMI1, active compounds read low 0.197 | S. cerevisiae deletion strains, locus YGR252W, strain gcn5, active compounds read low 0.508 | S. cerevisiae deletion strains, locus YHR030C, strain SLT2, active compounds read low 0.478 | S. cerevisiae deletion strains, locus YHR079C, strain IRE1 (second series), active compounds read low 0.186 | S. cerevisiae deletion strains, locus YHR094C, strain hxt1, active compounds read low 0.275 | S. cerevisiae deletion strains, locus YHR129C, strain ARP1, active compounds read low 0.481 | S. cerevisiae deletion strains, locus YHR200W, strain rpn10, active compounds read low 0.376 | S. cerevisiae deletion strains, locus YIL066C, strain RNR3, active compounds read low 0.468 | S. cerevisiae deletion strains, locus YIL073C, strain SPO22, active compounds read low 0.39 | S. cerevisiae deletion strains, locus YIL125W, strain kgd1, active compounds read low 0.185 | S. cerevisiae deletion strains, locus YIR030C, strain dcg1, active compounds read low 0.26 | S. cerevisiae deletion strains, locus YJL095W, strain BCK1, active compounds read low 0.287 | S. cerevisiae deletion strains, locus YJL134W, strain LCB3, active compounds read low 0.605 | S. cerevisiae deletion strains, locus YJL168C, strain set2, active compounds read low 0.541 | S. cerevisiae deletion strains, locus YJL187C, strain SWE1 (second series), active compounds read low 0.345 | S. cerevisiae deletion strains, locus YJR043C, strain POL32, active compounds read low 0.267 | S. cerevisiae deletion strains, locus YJR075W, strain HOC1, active compounds read low 0.52 | S. cerevisiae deletion strains, locus YKL009W, strain mrt4, active compounds read low 0.381 | S. cerevisiae deletion strains, locus YKL068W, active compounds read low 0.433 | S. cerevisiae deletion strains, locus YKL085W, strain MDH1 (second series), active compounds read low 0.214 | S. cerevisiae deletion strains, locus YKL085W, strain MDH1, active compounds read low 0.214 | S. cerevisiae deletion strains, locus YKL190W, strain CNB1, active compounds read low 0.446 | S. cerevisiae deletion strains, locus YKR001C, strain vps1, active compounds read low 0.189 | S. cerevisiae deletion strains, locus YLR039C, strain RIC1, active compounds read low 0.45 | S. cerevisiae deletion strains, locus YLR058C, strain SHM2, active compounds read low 0.398 | S. cerevisiae deletion strains, locus YLR102C, strain apc9, active compounds read low 0.28 | S. cerevisiae deletion strains, locus YLR262C, strain YPT6, active compounds read low 0.516 | S. cerevisiae deletion strains, locus YLR268W, strain sec22, active compounds read low 0.174 | S. cerevisiae deletion strains, locus YLR330W, strain CHS5, active compounds read low 0.388 | S. cerevisiae deletion strains, locus YLR342W, strain FKS1 (second series), active compounds read low 0.573 | S. cerevisiae deletion strains, locus YLR371W, strain rom2, active compounds read low 0.505 | S. cerevisiae deletion strains, locus YLR418C, strain cdc73, active compounds read low 0.468 | S. cerevisiae deletion strains, locus YML016C, strain PPZ1, active compounds read low 0.364 | S. cerevisiae deletion strains, locus YML032C, strain rad52, active compounds read low 0.238 | S. cerevisiae deletion strains, locus YML124C, strain tub3, active compounds read low 0.302 | S. cerevisiae deletion strains, locus YMR078C, strain ctf18, active compounds read low 0.352 | S. cerevisiae deletion strains, locus YMR223W, strain ubp8, active compounds read low 0.22 | [2] 0.619 | S. cerevisiae deletion strains, locus YNL067W, strain RPL9B, active compounds read low 0.353 | S. cerevisiae deletion strains, locus YNL128W, strain TEP1, active compounds read low 0.29 | [3] 0.504 | S. cerevisiae deletion strains, locus YNL233W, strain BNI4, active compounds read low 0.419 | S. cerevisiae deletion strains, locus YNL250W, strain rad50, active compounds read low 0.246 | S. cerevisiae deletion strains, locus YNL271C, strain bni1, active compounds read low 0.188 | S. cerevisiae deletion strains, locus YNL298W, strain CLA4, active compounds read low 0.319 | S. cerevisiae deletion strains, locus YNL307C, strain MCK1, active compounds read low 0.0999 | S. cerevisiae deletion strains, locus YNL322C, strain KRE1, active compounds read low 0.457 | S. cerevisiae deletion strains, locus YNR052C, strain pop2, active compounds read low 0.11 | S. cerevisiae deletion strains, locus YOL006C, strain TOP1, active compounds read low 0.495 | S. cerevisiae deletion strains, locus YOL147C, strain pex11, active compounds read low 0.27 | S. cerevisiae deletion strains, locus YOR061W, strain CKA2, active compounds read low 0.483 | S. cerevisiae deletion strains, locus YOR069W, strain VPS5, active compounds read low 0.447 | S. cerevisiae deletion strains, locus YOR136W, strain idh2, active compounds read low 0.272 | S. cerevisiae deletion strains, locus YOR144C, strain elg1, active compounds read low 0.352 | S. cerevisiae deletion strains, locus YOR184W, strain ser1, active compounds read low 0.152 | S. cerevisiae deletion strains, locus YOR316C, strain cot1, active compounds read low 0.359 | S. cerevisiae deletion strains, locus YPL055C, strain LGE1, active compounds read low 0.448 | [4] 0.571 | S. cerevisiae deletion strains, locus YPR119W, strain clb2, active compounds read low 0.335 | S. cerevisiae deletion strains, locus YPR141C, strain kar3, active compounds read low 0.272 | S. cerevisiae deletion strains, locus YPR163C, strain tif3, active compounds read low 0.307 | S. cerevisiae deletion strains, locus YPR167C, strain met16, active compounds read low 0.392 | S. cerevisiae deletion strains, strain wtn01, active compounds read low 0.212 | S. cerevisiae strains, strain wild type, active compounds read low 0.351
inactive: S. cerevisiae deletion strains, locus YMR307W, strain GAS1, active compounds read low 0.671 | S. cerevisiae deletion strains, locus YOL012C, strain htz1 0.224

N[C@H](C(=O)O)[C@H]1C[C@@H]1C(=O)O
inactive: S. cerevisiae deletion strains, locus YAL040C, strain CLN3, active compounds read low 1.11 | S. cerevisiae deletion strains, locus YCL061C, strain MRC1 (second series), active compounds read low 1.01 | S. cerevisiae deletion strains, locus YDR363W, strain ESC2, active compounds read low 1.03 | S. cerevisiae deletion strains, locus YER002W, strain NOP16, active compounds read low 1.01 | [1] 1.02 | [2] 1.01 | [3] 1.02 | S. cerevisiae deletion strains, locus YNL175C, strain NOP13, active compounds read low 1 | S. cerevisiae deletion strains, locus YNL197C, strain WHI3, active compounds read low 1.06 | S. cerevisiae deletion strains, locus YNL224C, strain SQS1, active compounds read low 0.996 | S. cerevisiae deletion strains, locus YOR083W, strain WHI5 (second series), active compounds read low 1.03 | [4] 1.01
